This is part of a sample that, as a whole, favours compounds with a hit. Of some 83,000 tested, about 20% had one in any assay.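 Percent growth is the endpoint: 0 to 100 indicates growth inhibition (40 means 60% inhibition), 0 means no net growth, and negative values indicate cell death.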 A number with no mark means an inactive call. The source made the active and inactive calls. Rule for the calls: active = growth percent below 10; inactive = the rest.
What follows are compounds tested on SR leukemia (assay: NCI-60 one-dose screen, 48 h (100 = growth as untreated, 0 = no growth, -100 = all killed)). Conditions: 10 µM unless noted.

Compound | growth
COc1ccc(-c2cc(-c3ccc(N(C)C)cc3)nc(NC(=O)c3ccncc3)n2)cc1 | 121%
CC(=O)CC(C)(C)c1ccc(Cl)cc1 | 101%
Nc1c(C(=O)Nc2ccccc2Cl)sc2nc3c(cc12)CCCCCC3 | 13.2%
O=C(Nc1ccc(Nc2cc(Nc3ccccc3)ncn2)cc1)Nc1cc(C(F)(F)F)ccc1F | 42%
CCOC(=O)C(Cc1cc(I)c(O)c(I)c1)NC(=O)c1ccccc1 (stereo not given) | 88.9%
CCN(CC)CC(O)CNc1c2ccc([N+](=O)[O-])cc2nc2cc(OC)c(OC)cc12 (stereo not given) | -7.08% (active)
COc1cc(-c2c3sc(=O)[nH]c3nc3c2c(=O)[nH]n3C(C)C)cc2c1OCO2 | 81.5%
COc1ccc(/C=c2/c(=O)[nH]c3nc4sc(C)c(C)c4c(=O)n23)cc1 | 53.9%
Fc1ccc(Cc2ccc(F)cc2)cc1 | 116%
COc1ccc2nc3cc(Cl)ccc3c(N3CCN(c4ccnc(N5CCN(C)CC5)n4)CC3)c2c1 | -26.9% (active)
O=C1Nc2ccccc2/C1=C/C(=N/c1nnc(-c2ccc(Cl)cc2)s1)c1ccccc1 | -27.6% (active)
COc1ccccc1N1CCN(CCn2c(=O)c3c(c4ccccc4n3C)n(C)c2=O)CC1 | 78%
CS(=O)(CCCCN=C=S)=NC(=O)c1c(F)c(F)c(F)c(F)c1F (stereo not given) | 23.1%
c1ccc(-c2nc(N3CCOCC3)c3c4c(sc3n2)CCCCC4)nc1 | 59.6%
O=[N+]([O-])c1c(F)cccc1Nc1cccc(F)c1 | 102%
O=C([C@@H](COCc1ccccc1)N1C(=O)[C@@H](N2C(=O)OC[C@@H]2c2ccccc2)[C@H]1/C=C/c1ccccc1)N1CCC(CCN2CCCCC2)CC1 | 30.9%
CC/C=C\C[C@H](O)C/C=C1/C(=O)C=C[C@@H]1C/C=C\CCCC(N)=O | -27% (active)
COc1ccc(C(=O)c2sc3nc(-c4ccccc4OC)ccc3c2N)cc1OC | 21.6%
COc1ccc2nc3cc(Cl)ccc3c(N3CCN(c4nccc(NCc5ccccc5)n4)CC3)c2c1 | 20.9%
O=c1[nH]c(-c2ccccn2)nc2sc3c(c12)CCCCC3 | 27.3%
COc1ccc(C/C(C)=C(\c2ccc(Cl)cc2)c2ccc(OCCN3CCCCCC3)cc2)cc1 | 9.97% (active)

Each compound was assayed on RPMI-8226 leukemia in the same assay as above. Conditions: 10 µM unless noted.

Compound | growth
CC(C)(C)c1nn(-c2ccccc2)c2c1CC1(CN2Cc2ccc3c(c2)OCO3)C(=O)c2ccccc2C1=O | 85.8%
Nc1nc(-c2ccc(F)cc2)cc(-c2cnn(-c3ccccc3)n2)n1 | 105%
CC[C@H](Nc1cc(C)nc(N)n1)c1nc2cccc(NCc3ccc(C(=O)NO)cc3)c2c(=O)n1-c1ccccc1 | -17.9% (active)
C=C1CCC2C3(C)COC(c4cccc(Cl)c4)OC3CCC2(C)C1/C=C/C1=CCOC1=O (stereo not given) | 51.8%
O=S(=O)(Nc1ccc(F)c(Cl)c1)c1ccc(-c2cnc(C3CC3)o2)cc1 | 19.3%
CC(C)c1c(C(=O)Nc2ccccc2)c(-c2ccccc2)c(-c2ccc(F)cc2)n1CC[C@@H]1CC=CC(=O)O1 | -25.9% (active)
COc1cc(NCCCCN=C(N)NC(N)=NC(C)C)c2ncccc2c1 | 17.5%
CS(=O)CCCCCN=C=S (stereo not given) | 5.22% (active)
O=C(CO[N+](=O)[O-])Nc1ccc(C(=O)/C=C/c2ccc3c(c2)OCO3)cc1 | 46.8%
O=C(CCN1CCOCC1)Nc1ccc(Cn2nnc3c2C(=O)c2nnn(Cc4ccc(NC(=O)CCN5CCOCC5)cc4)c2C3=O)cc1 | 5.5% (active)
Cc1ccc(SCN2CCN(c3cccc(Cl)c3)CC2)cc1 | 164%
O=C(Cn1cc(CN2C(=O)c3ccccc3S2(=O)=O)nn1)Nc1ccc([N+](=O)[O-])cc1Cl | 107%
CC1(C)CC(=O)C(c2c(-c3ccccc3)[nH]c3[nH]c(=S)[nH]c(=O)c23)=C(O)C1 | 101%
COc1cc(/C=N\NC(=O)CN2CCN(c3cc4c(cc3F)c(=O)c(C(=O)N/N=C/c3ccc(O)c(OC)c3)cn4C3CC3)CC2)ccc1O | 31.2%
ClC1=C2NC=NC2n2c(nnc2-c2ccc(Cl)cc2)N1 (stereo not given) | 89.2%
CCN1CCN(Cc2ccc(NC(=O)Nc3nc4ccc(Oc5ccnc(C(=O)NC)c5)cc4s3)cc2C(F)(F)F)CC1 | -22.9% (active)
C=C1CCC2C3(C)COC(c4ccc(SC)cc4)OC3CCC2(C)C1C/C=C1/C(=O)OCC1O (stereo not given) | 11.6%

The compounds below were run on OVCAR-8 ovarian in the same assay as above. Conditions: 10 µM unless noted.

Compound | growth
CC(C)(C)c1nn(-c2ccccc2)c2c1CC1(CN2Cc2ccc3c(c2)OCO3)C(=O)c2ccccc2C1=O | 89.2%
COc1ccc(-c2cc(-c3ccc(N(C)C)cc3)nc(NC(=O)c3ccncc3)n2)cc1 | 97.7%
Nc1nc(-c2ccc(F)cc2)cc(-c2cnn(-c3ccccc3)n2)n1 | 100%
CC(=O)CC(C)(C)c1ccc(Cl)cc1 | 101%
Nc1c(C(=O)Nc2ccccc2Cl)sc2nc3c(cc12)CCCCCC3 | 48.8%
CCOC(=O)C(Cc1cc(I)c(O)c(I)c1)NC(=O)c1ccccc1 (stereo not given) | 97.7%
CC[C@H](Nc1cc(C)nc(N)n1)c1nc2cccc(NCc3ccc(C(=O)NO)cc3)c2c(=O)n1-c1ccccc1 | 17.7%
C=C1CCC2C3(C)COC(c4cccc(Cl)c4)OC3CCC2(C)C1/C=C/C1=CCOC1=O (stereo not given) | 71.5%
CCN(CC)CC(O)CNc1c2ccc([N+](=O)[O-])cc2nc2cc(OC)c(OC)cc12 (stereo not given) | -2.1% (active)
COc1cc(-c2c3sc(=O)[nH]c3nc3c2c(=O)[nH]n3C(C)C)cc2c1OCO2 | 108%
O=S(=O)(Nc1ccc(F)c(Cl)c1)c1ccc(-c2cnc(C3CC3)o2)cc1 | 21.7%
COc1ccc(/C=c2/c(=O)[nH]c3nc4sc(C)c(C)c4c(=O)n23)cc1 | 77.8%
Fc1ccc(Cc2ccc(F)cc2)cc1 | 108%
CC(C)c1c(C(=O)Nc2ccccc2)c(-c2ccccc2)c(-c2ccc(F)cc2)n1CC[C@@H]1CC=CC(=O)O1 | -19.9% (active)
COc1ccc2nc3cc(Cl)ccc3c(N3CCN(c4ccnc(N5CCN(C)CC5)n4)CC3)c2c1 | 41.2%
COc1cc(NCCCCN=C(N)NC(N)=NC(C)C)c2ncccc2c1 | 45.4%
CS(=O)CCCCCN=C=S (stereo not given) | -8.89% (active)
O=C(CO[N+](=O)[O-])Nc1ccc(C(=O)/C=C/c2ccc3c(c2)OCO3)cc1 | 75.8%
O=C(CCN1CCOCC1)Nc1ccc(Cn2nnc3c2C(=O)c2nnn(Cc4ccc(NC(=O)CCN5CCOCC5)cc4)c2C3=O)cc1 | 45.6%

Compound | growth
O=C1Nc2ccccc2/C1=C/C(=N/c1nnc(-c2ccc(Cl)cc2)s1)c1ccccc1 | 10.4%
Cc1ccc(SCN2CCN(c3cccc(Cl)c3)CC2)cc1 | 110%
COc1ccccc1N1CCN(CCn2c(=O)c3c(c4ccccc4n3C)n(C)c2=O)CC1 | 85%
CS(=O)(CCCCN=C=S)=NC(=O)c1c(F)c(F)c(F)c(F)c1F (stereo not given) | 97.3%
O=C(Cn1cc(CN2C(=O)c3ccccc3S2(=O)=O)nn1)Nc1ccc([N+](=O)[O-])cc1Cl | 95.3%
c1ccc(-c2nc(N3CCOCC3)c3c4c(sc3n2)CCCCC4)nc1 | 81.2%
O=[N+]([O-])c1c(F)cccc1Nc1cccc(F)c1 | 102%
CC1(C)CC(=O)C(c2c(-c3ccccc3)[nH]c3[nH]c(=S)[nH]c(=O)c23)=C(O)C1 | 100%
O=C([C@@H](COCc1ccccc1)N1C(=O)[C@@H](N2C(=O)OC[C@@H]2c2ccccc2)[C@H]1/C=C/c1ccccc1)N1CCC(CCN2CCCCC2)CC1 | 98.6%
COc1cc(/C=N\NC(=O)CN2CCN(c3cc4c(cc3F)c(=O)c(C(=O)N/N=C/c3ccc(O)c(OC)c3)cn4C3CC3)CC2)ccc1O | 61.7%
CC/C=C\C[C@H](O)C/C=C1/C(=O)C=C[C@@H]1C/C=C\CCCC(N)=O | 11.6%
ClC1=C2NC=NC2n2c(nnc2-c2ccc(Cl)cc2)N1 (stereo not given) | 96.9%
COc1ccc(C(=O)c2sc3nc(-c4ccccc4OC)ccc3c2N)cc1OC | 43.2%
CCN1CCN(Cc2ccc(NC(=O)Nc3nc4ccc(Oc5ccnc(C(=O)NC)c5)cc4s3)cc2C(F)(F)F)CC1 | -18.6% (active)
COc1ccc2nc3cc(Cl)ccc3c(N3CCN(c4nccc(NCc5ccccc5)n4)CC3)c2c1 | 71.4%
C=C1CCC2C3(C)COC(c4ccc(SC)cc4)OC3CCC2(C)C1C/C=C1/C(=O)OCC1O (stereo not given) | 34.9%
O=c1[nH]c(-c2ccccn2)nc2sc3c(c12)CCCCC3 | 36.1%
COc1ccc(C/C(C)=C(\c2ccc(Cl)cc2)c2ccc(OCCN3CCCCCC3)cc2)cc1 | 89.4%

Reference: PubChem BioAssay (NCI)
